Inconclusive results are not listed. Activity calls are given as the source filed them. Calls come from the whole dose curve; as a rule, active = well fitted cell-killing curve with a large enough effect; inconclusive = small, poorly fitted or top-dose-only effect; inactive = no such curve, though single readings can be large or run the other way.
test: qHTS of pediatric cancer cell lines to identify multiple opportunities for drug repurposing: Primary screen for Saos-2 cells (AID 1347097); settings: Saos-2 viability, CellTiter-Glo ATP luminescence, 48 h; series mostly up to 46 µM; note: nearly all actives have a fitted effect of over 40% in size
Description: Drug repurposing or repositioning has been offered as a strategy for drug development in oncology programs. This approach has special potential for childhood cancers and other rare or orphan diseases, where the expected return on new drug development has been a disincentive to pharmaceuticals. […] In this project we exploit the poly-pharmacology of drugs to discover new indications via phenotypic screening of a panel of 19 well-characterized cell lines derived from solid tumors seen in children and adolescents. The goal is to identify approved drugs with previously unrecognized anticancer properties that has the potential to reveal new mechanisms and biological processes involved in carcinogenesis or drug resistance. We employed a titration-based paradigm (quantitative high-throughput screening or qHTS), where all compounds were tested at multiple concentrations for their effect on cell viability. Concentration-response curves (CRCs) were derived directly from the primary screen, and both potency and efficacy values were used to identify compounds with robust bioactivity profiles. We screened the NIH Chemical Genomics Center (NCGC) Pharmaceutical Collection (NPC) and Mechanism Interrogation Plate (MIPE) small molecule collections of approved and investigational compounds against these cell lines; and measured metabolically active cells after 48 hours of compound treatment as a proxy for cell viability. […] Assay Submitter: Nathalia J. Martinez, National Center for Advancing Translational Sciences, National Institutes of Health, Rockville, MD, USA; email: natalia.martinez@nih.gov Shen, M et al. Quantitative high-throughput phenotypic screening of pediatric cancer cell lines identifies multiple opportunities for drug repurposing. Oncotarget 2017 Dec 19;9(4):4758-4772. PMID 29435139.
The cells were obtained from University of North Carolina (UNC), Pediatric Preclinical Testing Program (PPT), and Coriell Institute (CI). qHTS cell viability assay: Cells were assayed in growth media at a density of 500-1,000 cells/well. Five microliters of cells were dispensed into 1,536-well, white, solid-bottom, TC-treated plates (Greiner Bio One) using a multidrop dispenser and incubated at 37 degrees C, 5% CO2, under a humidified atmosphere for 5 hours. Twenty-three nanoliters of compounds and controls (neutral control DMSO or positive control bortezomib at final concentration of 2.3 µM) were subsequently transferred by Kalypsys pintool. For primary screens, the MIPE collection was tested at 11-point dilutions (final concentrations range from 0.78 nM to 46 µM) and the NPC collection at 8-point dilutions (final concentrations range from 0.59 nM to 46 µM). Compounds tested in follow-up screens were assayed at 11-point dilutions. Cells were incubated for 48 hours, followed by addition of 3 µL of CellTiter-Glo (Promega). After a 15 min incubation at room temperature, samples were analyzed for luminescence intensity using a ViewLux High-throughput CCD imager equipped with clear filters.
Potency is the fitted concentration of half-maximal effect.

| SMILES | Potency |
| --- | --- |
| CN(c1ncccc1CNc1nc(Nc2ccc3c(c2)CC(=O)N3)ncc1C(F)(F)F)S(C)(=O)=O | 6.62 µM (active) |
| O=C(O)Cn1nnc(-c2cc(N3CCC(Oc4cc(F)ccc4Br)CC3)no2)n1 | inactive |
| CC(C)(C)OC(=O)Nc1ccc(-c2cc(C(=O)NCCCCCCC(=O)NO)no2)cc1 | 2.35 µM (active) |
| O=C(O)CCCc1c[nH]c2ccccc12 | inactive |
| Fc1cc(-c2cccc3ncc(-c4cnn(C5CCNCC5)c4)nc23)cc(F)c1CN1CCOCC1 | 29.6 µM (active) |
| Nc1ncnc2c1c(-c1cnc3[nH]ccc3c1)nn2C1CCCC1 | 0.935 µM (active) |
| CCN(CC)CCNC(=O)c1ccc2nc(-c3ccccc3)c(-c3ccc(CN4CCC(n5c(=O)[nH]c6ccccc65)CC4)cc3)nc2c1 | 6.62 µM (active) |
| CC1(C)OC2=C(C(=O)c3ccccc3C2=O)[C@H](NCc2ccccc2)[C@H]1O | 5.9 µM (active) |
| C=C1C(=CC=C2CCC[C@]3(C)[C@@H]([C@H](C)C=C[C@H](C)C(C)C)CC[C@@H]23)C[C@@H](O)C[C@@H]1O | 2.96 µM (active) |
| Nc1ccn([C@@H]2O[C@H](CO)[C@H](O)C2(F)F)c(=O)n1 | 3.72 µM (active) |
| CN1CC[C@@H](c2c(O)cc(O)c3c(=O)cc(-c4ccccc4Cl)oc23)[C@@H](O)C1 | 0.148 µM (active) |
| COc1ccc(-n2nc(C(N)=O)c3c2C(=O)N(c2ccc(N4CCCCC4=O)cc2)CC3)cc1 | inactive |
| CC(=O)c1c(C)c2cnc(Nc3ccc(N4CCNCC4)cn3)nc2n(C2CCCC2)c1=O | 18.7 µM (active) |
| COc1ccc(C(=O)CC2(O)C(=O)Nc3c(Cl)ccc(Cl)c32)cc1 (stereo not given) | 2.09 µM (active) |
| Nc1nc(NCCNc2ncc(-n3ccnc3)c(-c3ccc(Cl)cc3Cl)n2)ccc1[N+](=O)[O-] | 26.4 µM (active) |
| COc1cccc2c(NCc3ccccc3)nc(-n3c(N)nc4ccccc43)nc12 | 3.72 µM (active) |
| Nc1nccc(Oc2ccc(NC(=O)c3c[nH]cc(-c4ccc(F)cc4)c3=O)cc2F)c1Cl | 18.7 µM (active) |
| O=C(NCCS(=O)(=O)c1ccc(C(F)(F)F)cn1)c1ccc(Cl)cc1 | inactive |
| OCc1ccc(-c2ccc(-c3ccc(CO)s3)o2)s1 | inactive |
| C[C@]1(CO)CN(c2cc(C(=O)Nc3ccc4c(c3)-c3c(c(C(N)=O)nn3-c3ccc(F)cc3)CC4)c(Cl)cn2)C[C@@]1(C)CO | 16.6 µM (active) |

| SMILES | Potency |
| --- | --- |
| CNC(=O)CN1CCC(Oc2cc3c(Nc4cccc(Cl)c4F)ncnc3cc2OC)CC1 | 0.0187 µM (active) |
| Cc1nc2cnc3ccc(C#Cc4cccnc4)cc3c2n1-c1ccc(C(C)(C)C#N)cc1 | 0.235 µM (active) |
| COc1cc2c(Oc3ccc4[nH]c(C)cc4c3F)ncnc2cc1OCCCN1CCCC1 | 29.6 µM (active) |
| COC(=O)[C@]12CCC(C)(C)C[C@@H]1[C@@H]1C(=O)C=C3[C@@]4(C)C=C(C#N)C(=O)C(C)(C)[C@@H]4CC[C@@]3(C)[C@]1(C)CC2 | 0.743 µM (active) |
| Cn1c2ccccc2c2c3c(c4c5ccccc5n(CCC#N)c4c21)CNC3=O | 0.935 µM (active) |
| COc1ccc(C=Cc2cc(OC)c(OC)c(OC)c2)cc1O | 0.935 µM (active) |
| Cc1cc(Nc2ncnc3ccc(-c4ccc(CNCCS(C)(=O)=O)o4)cc23)ccc1Oc1ccn2ncnc2c1 | 2.09 µM (active) |
| O=C(O)c1ccc2c(c1)nc(Nc1cccc(Cl)c1)c1ccncc12 | 4.69 µM (active) |
| COc1cc(OC2CCN(C)CC2)ccc1Nc1ncc2c(n1)n(C1CCCC1)c(=O)n2C | 18.7 µM (active) |
| CCCCCN(CCC12CC3CC(CC(C3)C1)C2)C(=O)NCCCc1ccncc1 | 18.7 µM (active) |
| COc1cc2c(Oc3ccc(-c4cnc(Nc5ccc(F)cc5)n(C)c4=O)cc3F)ccnc2cc1OCCCN1CCOCC1 | 2.09 µM (active) |
| CC(C)(C)NC(=O)[C@H]1CN(Cc2cccnc2)CCN1C[C@@H](O)C[C@@H](Cc1ccccc1)C(=O)N[C@H]1c2ccccc2C[C@H]1O | 18.7 µM (active) |
| CC1(C)CC(=O)c2c(C(F)(F)F)nn(-c3ccc(C(N)=O)c(NC4CCC(OC(=O)CN)CC4)c3)c2C1 (stereo not given) | 0.264 µM (active) |
| O=C(Nc1cn[nH]c1-c1nc2ccc(CN3CCOCC3)cc2[nH]1)NC1CC1 | 0.935 µM (active) |
| COc1cc2c(Oc3ccc(NC(=O)C4(C(=O)Nc5ccc(F)cc5)CC4)cc3F)ccnc2cc1OCCCN1CCOCC1 | 2.64 µM (active) |
| COc1c(OCCCN2CCOCC2)ccc2c3n(c(=NC(=O)c4cnc(N)nc4)nc12)CCN3 | 0.0512 µM (active) |
| CCC(=C(c1ccccc1)c1ccc(OCCN(C)C)cc1)c1ccccc1 | 18.7 µM (active) |
| CCOc1ccccc1OCCNC(C)Cc1ccc(OC)c(S(N)(=O)=O)c1 (stereo not given) | inactive |
| C[C@@H]1CN(CC(=O)Nc2ccc3c(c2)Cc2cccc(-c4cc(=O)cc(N5CCOCC5)o4)c2S3)C[C@H](C)O1 | 10.5 µM (active) |
| COc1cccc(Nc2c(C(N)=O)cnc3c(C)cc(S(=O)(=O)c4cccc(C(=O)N(C)C)c4)cc23)c1 | inactive |

From PubChem BioAssay (NCATS)
